Results: PubChem BioAssay AID1273 (Columbia University Molecular Screening Center, 2008)
Hit rate of the full screen: of about 130,000 compounds, about 1,200 (0.92%) were called active. This is one part of a sample in which actives are shown more often than they occur.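 Rule for the calls: active = inhibition above the mean plus 3 SD, with well images judged a real hit on visual review (cut at about 60% in these data, passing the limit was not always enough); inconclusive = inhibition over the cutoff but images rejected on review; inactive = inhibition not above the cutoff.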

Assay: inhibitors of insulin promoter-driven GFP, primary screen, imaging, TRM-6 cells (human fetal islet line), eGFP reporter, cell count (AID 1273;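 for normalized cell count: cells exposed to compound for 48 h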)
Details: at 2 µM, reporter expression induced with tamoxifen; inhibition: stronger effect = higher value; normalized cell count: measured here: cell count, toxicity

| SMILES | inhibition | normalized cell count [%] |
| --- | --- | --- |
| O=C(NNc1cc(Cl)ccc1Cl)c1cccnc1Cl | 11.1% (inactive) | 114 |
| COc1ccccc1N(C)S(=O)(=O)c1ccc(Cl)c(C(=O)N2CCC(C(N)=O)CC2)c1 | 18.2% (inactive) | 83.5 |
| COC(=O)C(NS(=O)(=O)c1ccc(F)cc1)c1ccccc1 (stereo not drawn) | -16.3% (inactive) | 140 |
| CC(=O)c1ccc(N2CCN(S(=O)(=O)c3c(C)[nH]c(=O)[nH]c3=O)CC2)cc1 | -10% (inactive) | 114 |
| CCOc1ccc(C(C)=O)cc1COC(=O)c1cnc(Cl)c(Cl)c1 | 83.3% (active) | 144 |
| O=c1c(Cl)c(NC2CC2)cnn1-c1ccccc1 | -85% (inactive) | 114 |
| C#CCOCCOCCOCCNc1nc(N2CCN(C(=O)[C@H](C(C)C)n3cc(CCO)nn3)CC2)nc(N2CCN(C(=O)[C@H](C(C)C)n3cc(CCO)nn3)CC2)n1 | 50% (inactive) | 117 |
| CCC1(CC)NC(=O)N(Cc2nc3ccccc3s2)C1=O | -16.7% (inactive) | 127 |
| COC(=O)C(CC(=O)Nc1cc(C)ccc1C)Nc1ccccc1OC (stereo not drawn) | 7.14% (inactive) | 131 |
| COc1ccc(NC(=O)CSc2nnc(-c3cccs3)n2Cc2ccco2)cc1OC | 72.7% (active) | 109 |
| COCC(=O)Nc1cc(C(=O)OC)cc(C(=O)OC)c1 | 12.8% (inactive) | 127 |
| CCOC(=O)c1c(C)[nH]c(C2=NNC(=NC(C)COC)SC2)c1C (stereo not drawn) | 31.2% (inactive) | 87.8 |
| COC(=O)C1=C(C)N(c2ccc(Br)cc2)C(=O)/C1=C\c1ccco1 | 25.6% (inactive) | 98.3 |
| COc1cccc(N2CCN(C3CC(=O)N(c4ccc(Cl)cc4)C3=O)CC2)c1 (stereo not drawn) | 30.8% (inactive) | 118 |
| Cc1nc2ccccc2c(-c2ccccc2)c1C(=O)c1ccccc1 | 27.5% (inactive) | 64.5 |
| CCCCn1c(CN2CCN(CCO)CC2)nc2ccccc21 | -68.6% (inactive) | 100 |
| C/C(=N\NC(=O)C(N)=O)c1ccc2c(c1)OCCO2 | -41.2% (inactive) | 156 |
| COc1cccc(NC(=O)c2ccc(Cn3cc([N+](=O)[O-])cn3)o2)c1 | -11.1% (inactive) | 79.5 |
| CCCCCN1CC(O)=C(c2ccccc2)C1=N | 9.59% (inactive) | 61.8 |
| Cc1cccc(N2CC(C)Cn3c2nc2c3c(=O)n(CC(=O)OCc3ccccc3)c(=O)n2C)c1 (stereo not drawn) | 87.5% (active) | 63.7 |
| O=C(COC(=O)c1ccc(O)cc1)Nc1nccs1 | 16.7% (inactive) | 74.1 |
| COc1ccccc1NC(=O)CC(NCCN(C)C)C(=O)O (stereo not drawn) | 72.4% (active) | 43 |
| Cc1nc2ccccc2cc1O | 67.9% (active) | 57.9 |

| SMILES | inhibition | normalized cell count [%] |
| --- | --- | --- |
| COC(=O)C1=C(C)N(C)C(=S)NC1c1cc(OC)ccc1OC (stereo not drawn) | 23.1% (inactive) | 118 |
| CCOC12CC(C)(C)CC(C)(CC3=C1C(=O)CC(C)(C)C3)C2 (stereo not drawn) | 73.7% (active) | 4.89 |
| CC(NC(=S)NC1CCCCC1)C(c1ccccc1)N1CCOCC1 (stereo not drawn) | -38.9% (inactive) | 111 |
| CCCNCc1cc(OCC)c(OCC(=O)Nc2ccccc2)cc1Br | 0% (inactive) | 99 |
| CCOC(=O)CSc1nc(C)cc2c1C(=O)OC2 | 28.6% (inactive) | 94.5 |
| CCn1c(SCc2ccccc2)nc2c(c1=O)SCC2 | 48.6% (inactive) | 108 |
| Cc1ccc(CNC(=O)CCNS(=O)(=O)c2ccc(Br)s2)cc1 | 37.5% (inactive) | 94.3 |
| O=C(O)CCCc1ccccc1 | -23.8% (inactive) | 97.5 |
| Cc1ccc(Nc2nnc(SCc3ccccc3)s2)cc1 | 100% (active) | 9.38 |
| COc1ccc(N2CCN(C3CC(=O)N(c4ccc5c(c4)OCCO5)C3=O)CC2)cc1 (stereo not drawn) | 91.7% (active) | 78.3 |
| Cc1nc(-c2ccc(NC(=O)c3cccs3)cc2)cs1 | 43.8% (inactive) | 89.3 |
| C=C(C)Cn1c(C)cc(C)c(S(=O)(=O)c2ccccc2C)c1=O | 78.4% (active) | 40.9 |
| Cc1cc(C)c2c(n1)nn1c(N3CCOCC3)cc(C)nc21 | 74.3% (active) | 60.7 |
| C=CCNC(=O)/C(=C\c1cccc([N+](=O)[O-])c1)NC(=O)c1ccccc1 | -26.7% (inactive) | 102 |
| Cc1ccc(O)c(CCc2ccccc2)n1 | 91.9% (active) | 94.3 |
| Cn1cc([N+](=O)[O-])c(C(=O)Nc2cnn(Cc3ccc(F)cc3)c2)n1 | 69.2% (active) | 112 |
| Cc1cnc(NC(=O)C2CCCC2)s1 | 20.5% (inactive) | 280 |
| CC(C)(C)SCCNC(=O)c1cccc([N+](=O)[O-])c1 | -42.9% (inactive) | 85.5 |
| CCN1CCN(c2ccc([N+](=O)[O-])cc2C(=O)c2ccc(Cl)cc2)CC1 | -83.3% (inactive) | 81.5 |
| CCOC(=O)Cc1ncccc1C(=O)Nc1ccc(OC(F)(F)F)cc1 | 0% (inactive) | 62.2 |
| COCCNC(=O)NC(=O)COC(=O)C1(c2ccc(Cl)cc2)CC1 | 38.9% (inactive) | 75.1 |
| C/C(=C\C(=O)c1ccccc1)Nc1cccc(O)c1 | -33.3% (inactive) | 193 |
| Cc1ccc(OC(=O)c2cc3ccccc3o2)cc1 | -79.3% (inactive) | 174 |

| SMILES | inhibition | normalized cell count [%] |
| --- | --- | --- |
| O=C1c2ccccc2C(=O)N1CCC(O)C[N+](=O)[O-] (stereo not drawn) | -17.6% (inactive) | 90.3 |
| O=C(Nc1nnc(SCc2ccccc2)s1)c1ccco1 | 0% (inactive) | 86.4 |
| CCOc1ccc(CCN2C(=O)c3cccnc3C2=O)cc1OCC | 68.4% (active) | 94.8 |
| O=C(c1ccccc1)N1CCN(c2ccc([N+](=O)[O-])c(NCc3ccco3)c2)CC1 | -9.68% (inactive) | 122 |
| CCCCc1nnc(NC(=O)CSc2nc(N)cc(=O)[nH]2)s1 | 12.5% (inactive) | 93.7 |
| O=C1CCC(C(=O)Nc2ccc(OC(F)F)cc2)N1 (stereo not drawn) | 72.7% (active) | 73.3 |
| COc1cccc(NC(=O)CS(=O)(=O)c2cn(CC(=O)N3CCOCC3)c3ccccc23)c1 | -16.7% (inactive) | 88.8 |
| CCCOc1ccc(NC(=O)C2CCCNC2=O)cc1 (stereo not drawn) | 5.71% (inactive) | 82.1 |
| Cc1ccc(NC(=O)C2(N3CCC3=O)CCCCC2)cc1 | -35.7% (inactive) | 133 |
| CCC(=O)c1cc2c(cc1NC(=O)c1cccs1)OCCO2 | 80% (active) | 106 |
| CCCCOC(=O)Nc1nccs1 | 93.8% (active) | 53.2 |
| Cc1ccc(N(C(=O)Cc2cccs2)C2C=CS(=O)(=O)C2)cc1Cl (stereo not drawn) | 15% (inactive) | 128 |
| CN(C)/C=C(/C(=O)c1ccc(F)cc1)S(=O)(=O)c1ccc(F)cc1 | 50% (inactive) | 124 |
| CCOc1ccc(CCNC(=O)CSc2cc(=O)n(C)c3ccc(Cl)cc23)cc1OCC | -11.8% (inactive) | 144 |
| CN(C)c1ccc(C=NCCc2ccc(S(N)(=O)=O)cc2)cc1 | 31.2% (inactive) | 121 |
| Cc1ccccc1NC(=O)Cc1nnc(SCC(=O)N2CCN(c3ccccc3)CC2)n1C | 18.2% (inactive) | 112 |
| COc1cc(C(=O)N[C@@H](C)C(=O)NCc2ccco2)cc(OC)c1OC | 33.3% (inactive) | 166 |
| CCCN(CC(=O)Nc1ccccc1C)C(=O)c1cc(=O)[nH]c2ccccc12 | -38.5% (inactive) | 49.2 |
| Cc1nc2scc(-c3cccs3)c2c(=O)n1N | 9.8% (inactive) | 105 |
| CCCCCN1CC(O)=C(c2nc(-c3ccc(Cl)cc3)cs2)C1=N | 81.1% (active) | 67.1 |
| Cc1ccccc1N1C(=O)C(Oc2ccc(Cl)cc2)C1CNCC1CCCO1 (stereo not drawn) | -11.8% (inactive) | 94.4 |
| Clc1ccc(-c2csc(-c3ccncc3)n2)cc1 | -16.7% (inactive) | 49.8 |
| CS(=O)(=O)N1CCc2cc(C(=O)Nc3ccccc3)ccc21 | 43.6% (inactive) | 103 |

| SMILES | inhibition | normalized cell count [%] |
| --- | --- | --- |
| COc1ccc(OC)c(NC(=O)CCN2CCC(C)CC2)c1 | 34.2% (inactive) | 86.9 |
| CC(Oc1ccc(Cl)cc1)C(=O)OCC(=O)Nc1ncc(Cl)cc1Cl (stereo not drawn) | 20% (inactive) | 100 |
| Cc1cc([N+](=O)[O-])ccc1NC(=O)c1ccc(NC(=O)C(C)C)cc1 | 30% (inactive) | 120 |
| Cc1ccc(NC(=O)CSc2nnc(-c3cnccn3)n2Cc2ccco2)cc1C | -21.6% (inactive) | 100 |
| O=c1c([N+](=O)[O-])cc(C(F)(F)F)cn1Cc1cccc(Cl)c1 | -10.7% (inactive) | 66.7 |
| CC(C)(C)c1cc(=O)n2c(nc3ccccc32)[nH]1 | 29.4% (inactive) | 245 |
| Cc1cc2nnc(SCC(=O)N3CCN(c4ccccc4)CC3)n2c(N)n1 | 74.3% (active) | 82.1 |
| Cc1ccccc1NC(=O)Cn1c(=O)n(CC2CCCO2)c(=O)c2ccccc21 (stereo not drawn) | 13.3% (inactive) | 106 |
| CC1(C)CC(=O)c2cnc3nc4ccccc4n3c2C1 | 76.2% (active) | 56.3 |
| Cn1c(=O)n(CCc2ccccc2)c(=O)c2c1nc1n2CCCN1c1ccccc1 | -196% (inactive) | 86.5 |
| S=C(Nc1ccc2c(c1)OCO2)N1CCCC1 | -79% (inactive) | 73.4 |
| O=C(O)Cc1ccc(NCc2ccccc2Cl)cc1 | 0% (inactive) | 111 |
| Cc1ccc(NC(=O)CCN2CCc3ccccc3C2)cc1 | 28.6% (inactive) | 64.3 |
| CC(Sc1nnnn1C)C(=O)NC(=O)NC1CCCCC1 (stereo not drawn) | 36.4% (inactive) | 91.5 |
| O=C(Nc1ccc(F)cc1)N1CCCC(c2nc3c(nnn3Cc3ccccc3Cl)c(=O)[nH]2)C1 (stereo not drawn) | -42.9% (inactive) | 122 |
| c1ccc(C2=Nc3cccc4cccc(c34)N2)cc1 | -73.5% (inactive) | 133 |
| Cc1nn(CC#N)c(=O)n1N(C)c1ncc(C(F)(F)F)cc1Cl | 30% (inactive) | 84.4 |
| COc1ccccc1CSc1nc2ccccc2[nH]1 | -54.8% (inactive) | 124 |
| O=C(CSc1nc2ccccc2[nH]1)c1cccs1 | 42.9% (inactive) | 105 |
| Cc1c(Br)ccc(NC(=O)COc2ccccc2C(N)=O)c1C | -5.26% (inactive) | 50.7 |
